# PubChem BioAssay
# For some assays here: Measured potencies and affinities stand elsewhere. Active and inactive are the calls of the source. Unless noted, cut-off not given; nearly all actives show IC50 up to about 0.91 µM.
# Biological target: Protein kinase 7 (PK7), Plasmodium falciparum 3D7 (PF3D7_0213400) (UniProt Q7YTF7)
# Experiment: inhibition of Plasmodium PK7 catalytic activity – biochemical, TCAMS antimalarial set, Kinase-Glo luminescence (AID 1159587; call rule not given here)
# Settings: recombinant PfPK7, Kinase-Glo ATP depletion luminescence
# Sequence of Protein kinase 7 (PK7), Plasmodium falciparum 3D7 (PF3D7_0213400) (Q7YTF7 1-343): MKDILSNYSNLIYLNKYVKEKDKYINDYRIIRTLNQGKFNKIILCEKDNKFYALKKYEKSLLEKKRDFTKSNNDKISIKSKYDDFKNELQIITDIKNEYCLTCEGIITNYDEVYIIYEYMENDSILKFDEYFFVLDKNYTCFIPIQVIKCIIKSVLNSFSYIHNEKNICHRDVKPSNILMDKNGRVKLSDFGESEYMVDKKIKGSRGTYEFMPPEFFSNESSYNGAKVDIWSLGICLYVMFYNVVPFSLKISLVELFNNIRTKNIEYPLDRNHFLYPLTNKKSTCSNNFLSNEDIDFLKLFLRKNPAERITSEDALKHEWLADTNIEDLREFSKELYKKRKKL
row,SMILES,outcome
1,Cc1cc(=O)[nH]c(/N=C(/N)NOCCCc2ccccc2)n1,inactive
2,NCCC(=O)Nc1ccc(-c2cnc3[nH]cc(-c4ccc(C(=O)O)cc4)c3c2)cn1,inactive
3,Cc1nc(N)nc(N)c1-c1ccc(Br)c([N+](=O)[O-])c1,inactive
4,O=[N+]([O-])c1ccccc1C=NNc1ccnc2cc(Cl)ccc12,inactive
5,Cc1cc(F)ccc1[C@H]1CNCCN1C(=O)N(C)C(C)(C)c1cc(C(F)(F)F)cc(C(F)(F)F)c1,inactive
6,CN1CCC(NCc2ccc(S(=O)(=O)Nc3ccc(Oc4cccc(Cl)c4)cc3)cc2)CC1,inactive
7,Cc1cc(N[C@@H](Cc2ccccc2)C(=O)NCc2cccs2)nc(NCCc2ccc(F)cc2)n1,inactive
8,COc1ccc([N+](=O)[O-])cc1N(Cc1ccccc1-c1ccccc1)S(=O)(=O)c1ccc(C(F)(F)F)cc1,inactive
9,O=C(Nc1ccc(CCN2CCC(c3nc(COCC(F)(F)F)c(-c4ccccc4)o3)CC2)cc1)c1ccc(F)cc1,inactive
10,CCCNCc1ccc(-c2ccc(CN(C(=O)c3nn(-c4ccccc4)nc3C)C3CCOCC3)cc2)nc1,inactive
11,CN(C)CCOc1cc(NC(=O)Nc2ccc(-c3ccccc3)cc2)ccc1I,inactive
12,CN1CCN(Cc2cccc(-c3ccc4c(Nc5ccc(Oc6ccccc6)cc5)ccnc4c3)c2)CC1,inactive
13,CN1CCN(c2ccc3nccc(CCN4CCC(NCc5ccc6c(n5)NC(=O)CO6)CC4)c3n2)CC1,inactive
14,CCCCCCN1CCCN(Cc2ccc(C(=O)Nc3ccc(C(C)C)cc3)cc2)CC1,inactive
15,CCOC(=O)c1c(C)n(-c2ccccc2)c2ccc(OC(=O)c3ccc(S(=O)(=O)N(CC)CC)cc3)cc12,inactive
16,CCCCNC(=O)[C@@H](NC(=O)c1ccc(O)c(-c2ccc(Cl)c(Cl)c2)c1)C(C)C,inactive
17,O=C(Cn1c(CCc2cccc(F)c2F)cc(=O)c2cccnc21)N(CCCn1ccnc1)Cc1ccc(-c2ccc(C(F)(F)F)cc2)cc1,inactive
18,CS(=O)(=O)n1c(CN2CCN(c3ncc(C(F)(F)F)cc3Cl)CC2)nc2ccccc21,inactive
19,CCOc1cc(C(=O)NC2CCN(Cc3ccccc3)C2)ccc1-c1nc2ccc(Cl)cc2[nH]1 (stereo not given),inactive
20,OC(CNCc1ccccc1OCc1ccccc1)c1cc(Br)cs1 (stereo not given),inactive

row,SMILES,outcome
1,Cc1nc2nc(N)nc(N)c2c(C)c1Cc1ccccc1,inactive
2,Cc1cnc(CS(=O)c2nc3ccc(C(F)(F)F)cc3[nH]2)cc1OCc1ccccc1 (stereo not given),inactive
3,N#Cc1ccc(-c2ccc(C(=O)Nc3ccc4c(c3)CCN(C3CCC3)CC4)nc2)cn1,inactive
4,C[C@@H](CC1CCCCC1)OC(=O)N(C)[C@H]1CCN(C#N)C1,inactive
5,O=C(Cc1cccc(Cl)c1)N1CCc2cc3nccc(N4CCN5CCC[C@H]5C4)c3cc21,inactive
6,O=C(Nc1ccc(C(=O)N2CCN(CCN3CCN(c4cccc(C(F)(F)F)c4)CC3)CC2)cc1)c1cc(Cl)cc(Cl)c1,inactive
7,COc1ccc(NC(=O)Nc2cccc(-c3ccncc3)c2)cc1N1CCN(C)CC1,inactive
8,O=C(/C=C/c1ccc(Cl)c(Cl)c1)NCCCCN1CCCN(C(=O)Nc2ccc(F)c(Cl)c2)CC1,inactive
9,CS(=O)(=O)Nc1ccc2[nH]cc(C3CCN(CC(O)C4CCN(C(=O)/C=C/c5ccc(Cl)c(Cl)c5)CC4)CC3)c2c1 (stereo not given),inactive
10,CCCCCC1c2[nH]c3ccccc3c2CCN1C(=O)OCc1ccccc1 (stereo not given),inactive
11,O=C(NCCCCN1CCC(c2c[nH]c3ccc(-c4ccccc4)cc23)CC1)c1ccc(-c2ccccc2)cc1,inactive
12,O=C(NCc1ccc2c(c1)OCO2)c1nn(CCN2CCC(N3CCCC3)CC2)cc1-c1ccc(Cl)c(Cl)c1,inactive
13,CN1CCN(CCCCCCNc2c3ccccc3nc3ccccc23)CC1,inactive
14,CCN(CC)CCOC(=O)c1ccc(NC(=O)c2cn(-c3ccccc3)nc2-c2cccs2)cc1,inactive
15,CCN(CC)CCN(Cc1ccc(-c2ccc(C(F)(F)F)cc2)cc1)C(=O)CN1C(CCc2cccc(F)c2F)=NS(=O)(=O)c2ccccc21,inactive
16,CCN(CC)CCOc1ccc(N(Cc2ccc(C(C)(C)C)cc2)C(=O)c2ccc(Cc3ccccc3)cc2)cc1OC,inactive
17,Cc1cc(-c2nc3ccc(C(=N)N)cc3[nH]2)c(C)cc1-c1nc2ccc(C(=N)N)cc2[nH]1,inactive
18,O=C(Nc1ccc(Cl)cc1)Nc1cccc(-c2cc(CNCCc3ccccc3)oc2-c2ccncc2)c1,inactive
19,Cc1cc(O)c2c(c1)OC(C)(C)C=C2C1=CCN(Cc2ccccc2)CC1,inactive
20,O=S(=O)(c1ccc(OCc2ccc(Cl)cc2)cc1)c1cc2c(cc1O)CCN(C1CCC1)CC2,inactive

# Biological target: Calcium-dependent protein kinase 4 (Plasmodium falciparum (isolate 3D7)) (UniProt Q8IBS5)
# Experiment: PfCDPK4 kinase inhibitors, biochemical, TCAMS library (AID 1159588)
# Settings: recombinant PfCDPK4, Kinase-Glo ATP depletion luminescence
# Sequence of Calcium-dependent protein kinase 4 (Plasmodium falciparum (isolate 3D7)) (Q8IBS5 whole entry, looked up): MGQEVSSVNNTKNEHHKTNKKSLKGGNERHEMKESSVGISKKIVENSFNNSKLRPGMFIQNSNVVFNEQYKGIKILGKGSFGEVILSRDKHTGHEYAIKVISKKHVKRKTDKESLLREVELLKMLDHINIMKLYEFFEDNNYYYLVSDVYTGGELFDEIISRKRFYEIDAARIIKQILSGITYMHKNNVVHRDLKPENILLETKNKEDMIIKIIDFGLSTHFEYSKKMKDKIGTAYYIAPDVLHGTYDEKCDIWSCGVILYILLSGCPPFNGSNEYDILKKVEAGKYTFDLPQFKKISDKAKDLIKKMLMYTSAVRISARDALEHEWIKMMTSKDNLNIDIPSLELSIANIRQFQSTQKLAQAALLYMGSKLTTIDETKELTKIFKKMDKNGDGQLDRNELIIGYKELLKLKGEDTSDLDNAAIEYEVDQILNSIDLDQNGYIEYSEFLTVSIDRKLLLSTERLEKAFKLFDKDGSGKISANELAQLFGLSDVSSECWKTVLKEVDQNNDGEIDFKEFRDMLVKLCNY
row,SMILES,outcome
1,Cc1cc(=O)[nH]c(/N=C(/N)NOCCCc2ccccc2)n1,inactive
2,NCCC(=O)Nc1ccc(-c2cnc3[nH]cc(-c4ccc(C(=O)O)cc4)c3c2)cn1,inactive
3,Cc1nc(N)nc(N)c1-c1ccc(Br)c([N+](=O)[O-])c1,inactive
4,O=[N+]([O-])c1ccccc1C=NNc1ccnc2cc(Cl)ccc12,inactive
5,Cc1cc(F)ccc1[C@H]1CNCCN1C(=O)N(C)C(C)(C)c1cc(C(F)(F)F)cc(C(F)(F)F)c1,inactive
6,CN1CCC(NCc2ccc(S(=O)(=O)Nc3ccc(Oc4cccc(Cl)c4)cc3)cc2)CC1,inactive
7,Cc1cc(N[C@@H](Cc2ccccc2)C(=O)NCc2cccs2)nc(NCCc2ccc(F)cc2)n1,inactive
8,COc1ccc([N+](=O)[O-])cc1N(Cc1ccccc1-c1ccccc1)S(=O)(=O)c1ccc(C(F)(F)F)cc1,inactive
9,O=C(Nc1ccc(CCN2CCC(c3nc(COCC(F)(F)F)c(-c4ccccc4)o3)CC2)cc1)c1ccc(F)cc1,inactive
10,CCCNCc1ccc(-c2ccc(CN(C(=O)c3nn(-c4ccccc4)nc3C)C3CCOCC3)cc2)nc1,inactive
11,CN(C)CCOc1cc(NC(=O)Nc2ccc(-c3ccccc3)cc2)ccc1I,inactive
12,CN1CCN(Cc2cccc(-c3ccc4c(Nc5ccc(Oc6ccccc6)cc5)ccnc4c3)c2)CC1,inactive
13,CN1CCN(c2ccc3nccc(CCN4CCC(NCc5ccc6c(n5)NC(=O)CO6)CC4)c3n2)CC1,inactive
14,CCCCCCN1CCCN(Cc2ccc(C(=O)Nc3ccc(C(C)C)cc3)cc2)CC1,inactive
15,CCOC(=O)c1c(C)n(-c2ccccc2)c2ccc(OC(=O)c3ccc(S(=O)(=O)N(CC)CC)cc3)cc12,inactive
16,CCCCNC(=O)[C@@H](NC(=O)c1ccc(O)c(-c2ccc(Cl)c(Cl)c2)c1)C(C)C,inactive
17,O=C(Cn1c(CCc2cccc(F)c2F)cc(=O)c2cccnc21)N(CCCn1ccnc1)Cc1ccc(-c2ccc(C(F)(F)F)cc2)cc1,inactive
18,CS(=O)(=O)n1c(CN2CCN(c3ncc(C(F)(F)F)cc3Cl)CC2)nc2ccccc21,inactive
19,CCOc1cc(C(=O)NC2CCN(Cc3ccccc3)C2)ccc1-c1nc2ccc(Cl)cc2[nH]1 (stereo not given),inactive
20,OC(CNCc1ccccc1OCc1ccccc1)c1cc(Br)cs1 (stereo not given),inactive

row,SMILES,outcome
1,Cc1nc2nc(N)nc(N)c2c(C)c1Cc1ccccc1,inactive
2,Cc1cnc(CS(=O)c2nc3ccc(C(F)(F)F)cc3[nH]2)cc1OCc1ccccc1 (stereo not given),inactive
3,N#Cc1ccc(-c2ccc(C(=O)Nc3ccc4c(c3)CCN(C3CCC3)CC4)nc2)cn1,inactive
4,C[C@@H](CC1CCCCC1)OC(=O)N(C)[C@H]1CCN(C#N)C1,inactive
5,O=C(Cc1cccc(Cl)c1)N1CCc2cc3nccc(N4CCN5CCC[C@H]5C4)c3cc21,inactive
6,O=C(Nc1ccc(C(=O)N2CCN(CCN3CCN(c4cccc(C(F)(F)F)c4)CC3)CC2)cc1)c1cc(Cl)cc(Cl)c1,inactive
7,COc1ccc(NC(=O)Nc2cccc(-c3ccncc3)c2)cc1N1CCN(C)CC1,inactive
8,O=C(/C=C/c1ccc(Cl)c(Cl)c1)NCCCCN1CCCN(C(=O)Nc2ccc(F)c(Cl)c2)CC1,inactive
9,CS(=O)(=O)Nc1ccc2[nH]cc(C3CCN(CC(O)C4CCN(C(=O)/C=C/c5ccc(Cl)c(Cl)c5)CC4)CC3)c2c1 (stereo not given),inactive
10,CCCCCC1c2[nH]c3ccccc3c2CCN1C(=O)OCc1ccccc1 (stereo not given),inactive
11,O=C(NCCCCN1CCC(c2c[nH]c3ccc(-c4ccccc4)cc23)CC1)c1ccc(-c2ccccc2)cc1,inactive
12,O=C(NCc1ccc2c(c1)OCO2)c1nn(CCN2CCC(N3CCCC3)CC2)cc1-c1ccc(Cl)c(Cl)c1,inactive
13,CN1CCN(CCCCCCNc2c3ccccc3nc3ccccc23)CC1,inactive
14,CCN(CC)CCOC(=O)c1ccc(NC(=O)c2cn(-c3ccccc3)nc2-c2cccs2)cc1,inactive
15,CCN(CC)CCN(Cc1ccc(-c2ccc(C(F)(F)F)cc2)cc1)C(=O)CN1C(CCc2cccc(F)c2F)=NS(=O)(=O)c2ccccc21,inactive
16,CCN(CC)CCOc1ccc(N(Cc2ccc(C(C)(C)C)cc2)C(=O)c2ccc(Cc3ccccc3)cc2)cc1OC,inactive
17,Cc1cc(-c2nc3ccc(C(=N)N)cc3[nH]2)c(C)cc1-c1nc2ccc(C(=N)N)cc2[nH]1,inactive
18,O=C(Nc1ccc(Cl)cc1)Nc1cccc(-c2cc(CNCCc3ccccc3)oc2-c2ccncc2)c1,inactive
19,Cc1cc(O)c2c(c1)OC(C)(C)C=C2C1=CCN(Cc2ccccc2)CC1,inactive
20,O=S(=O)(c1ccc(OCc2ccc(Cl)cc2)cc1)c1cc2c(cc1O)CCN(C1CCC1)CC2,inactive
